Sampled rows, rich in hits. Any-hit rate of the full collection: about 3.5%.
MITF inh: blocks human microphthalmia-associated transcription factor | AlphaScreen MITF homodimerization, bead proximity signal | inhibition, % at 2.6 µM | hit rate 0.91% among 650,000; in the data active = inhibition above about 50%
Target sequence (O75030 whole entry, looked up): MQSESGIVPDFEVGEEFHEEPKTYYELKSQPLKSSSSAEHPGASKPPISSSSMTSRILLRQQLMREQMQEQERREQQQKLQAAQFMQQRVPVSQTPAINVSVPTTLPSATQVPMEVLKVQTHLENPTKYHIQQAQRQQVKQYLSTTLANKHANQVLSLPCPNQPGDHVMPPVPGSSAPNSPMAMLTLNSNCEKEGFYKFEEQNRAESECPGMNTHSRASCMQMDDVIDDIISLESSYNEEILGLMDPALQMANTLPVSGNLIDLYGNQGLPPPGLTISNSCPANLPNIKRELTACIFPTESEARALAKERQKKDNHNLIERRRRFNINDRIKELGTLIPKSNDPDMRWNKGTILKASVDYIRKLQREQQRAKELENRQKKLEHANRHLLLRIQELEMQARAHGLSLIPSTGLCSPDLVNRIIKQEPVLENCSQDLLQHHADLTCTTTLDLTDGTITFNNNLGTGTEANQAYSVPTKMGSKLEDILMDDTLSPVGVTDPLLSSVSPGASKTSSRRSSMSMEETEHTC
TEAD-YAP inh: TEAD-YAP interaction inhibition. HEK-TIYL cells, TEAD-Gal4/YAP UAS-luciferase luminescence. inhibition, % at 9.12 µM. hit rate 1.4% among 640,000; in the data active = inhibition above about 32%
GPR151 ag: human GPR151 activation. Q8TDV0. PathHunter beta-arrestin GPR151 cells, luminescence. activation, % at 11.2 µM. hit rate 1% among 650,000. AID 1508602; in the data active = activation above about 4.9%
FBW7 act: activators of human E3 ligase FBW7. Q969H0. AlphaScreen FBW7–phospho-cyclin E peptide binding, activator screen. normalized activity (activation), % at 26.1 µM. hit rate 0.13% among 650,000; in the data active = normalized activity above about 1.9%;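 also: purified mutant Fbw7 with reduced substrate affinity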
Each line names hits and unclear results; the compound was inactive in the other large screens.

COc1cc(CNc2ccc3ncc(-c4cccc(N(C)C)c4)n3n2)cc(OC)c1OC	TEAD-YAP inh 50
CCCn1c(=O)[nH]c2c(C(N)=O)nc(-c3ccco3)nc21	none
CC(NC(=O)c1cnccn1)c1nc(-c2ccncc2)n[nH]1 (stereo not given)	none
COc1cc(/C=N/NC(=O)Cn2c3ccccc3c(=O)c3ccccc32)ccc1O	TEAD-YAP inh 53
CN(CCc1ccccc1)C(=O)c1ccc2c(c1)CC(c1nc3ccc(-c4ccnc(N)n4)cc3[nH]1)CO2 (stereo not given)	TEAD-YAP inh 73
COc1cccc2cc(-c3nc4ccccc4s3)c(=O)oc12	TEAD-YAP inh 72.3
COc1ccc(/C=N/N=C(N)N)c(OC)c1	none
CN(C)NC1=CC(=[N+]2CCCC2)CC(C)(C)C1	none
CCSc1nnc(NC(=O)c2cc(Cl)ccc2Cl)s1	none
COCCNC(=O)c1ccc2c(=O)n(Cc3ccco3)c(SCC(=O)N3CCN(c4ccccc4)CC3)nc2c1	none
Cc1ccc(C(=O)Oc2ccc(-c3nc4ccc(C)cc4s3)cc2)cc1	TEAD-YAP inh 39
CC(C)(C)NC(=O)C1CCC2CC3CCC4NC(=O)CCC4(C)C3CC21C (stereo not given)	none
Cc1ccc(S(=O)(=O)Nc2ccccc2C(=O)Nc2nc(-c3ccc(Br)cc3)cs2)cc1	TEAD-YAP inh 38.1
CCC(=O)Nc1sc2c(c1C(=O)Nc1cccc3ccccc13)CCC2	none
FC(F)(F)c1cccc(CN2CCSCC2)c1	none
O=c1oc2ccccc2cc1-c1cn(-c2ccccc2F)c(=S)[nH]1	TEAD-YAP inh 67.6
CN(C)c1ccc(/C=c2\sc3nc4ccccc4n3c2=O)cc1	TEAD-YAP inh 74
Oc1ccc(CCNc2nc(Nc3cnccn3)nc3nc[nH]c23)cc1	TEAD-YAP inh 39
CCOC(=O)C(C)OC(=O)c1ccc(Cl)c([N+](=O)[O-])c1 (stereo not given)	none
c1ccc2cc(-c3cnn4c(NC5CCCNC5)ccnc34)ccc2c1 (stereo not given)	TEAD-YAP inh 65.1
COc1ccccc1NC(=O)CSc1nnc(-c2ccncc2)n1-c1ccccc1C	TEAD-YAP inh 62
Cc1ccc(C)n1-c1ccc(C(=O)O)c(Cl)c1	MITF inh 81
Cc1cc(C)nc(N2CCC(C(=O)Nc3ccccc3)CC2)n1	none
COc1ccc(N=CC2=C(O)c3ccccc3C2=O)cc1OC	none
COc1ccc2cc3cc(C(=O)Nc4cc(OC)c(OC)c(OC)c4)oc3nc2c1	TEAD-YAP inh 57.9
Cc1ccccc1N1CC(O)=C(c2ccccc2)C1=N	none
CCN(CC)c1ccc2c(C)c(Cl)c(=O)oc2c1	FBW7 act 5.8
O=C1NC(=S)S/C1=C\c1ccc(SCc2ccco2)o1	MITF inh 58
CC(C)(C)c1ccc(-c2nc3ccccc3c(=O)o2)cc1	TEAD-YAP inh 53
Cc1ccc(C(=O)Nc2ccc(Sc3ccccc3)cc2)cc1S(=O)(=O)N1CCOCC1	TEAD-YAP inh 36
C=CCNC(=S)NS(=O)(=O)c1ccc(Cl)s1	none
FC(F)(F)c1ccc(Cn2cnc3c(NCc4nc5ccccc5[nH]4)nc(Nc4ccccc4)nc32)cc1	TEAD-YAP inh 40.7
CC(C)(C)OC(=O)N1CCCC(c2ccnc3cc(C(C)(C)C)nn23)C1 (stereo not given)	FBW7 act 2.1
Cc1cccc(-c2ccc(NC(=O)C3CCN(Cc4ccon4)CC3)cc2)c1	none
CCc1ccc(C(=O)/C=C/Nc2cccc(O)c2)cc1	TEAD-YAP inh 96.4
CCSc1nc2scc(C(F)(F)F)n2c(=O)c1C(=O)NCc1cccc(OC)c1	none
O=C1CCCN1CCCNc1nc(-c2csc3ccccc23)nc2c1ncn2CCN1CCCC1=O	none
O=C(Cn1nnc(-c2ccccc2NC(=O)c2cccs2)n1)NC1CCCC1	none
COc1ccc(CCN(C)C2CCCN(C(=O)c3snnc3C)C2)cc1OC (stereo not given)	none
O=C1C2=C(Nc3[nH]c(=O)[nH]c(=O)c3C2c2ccc(Cl)cc2)c2ccccc21 (stereo not given)	TEAD-YAP inh 42
Cc1ccc(-n2cc(-c3ccccc3)c3c(NCc4ccccc4Cl)ncnc32)cc1Cl	none
CCC(C)c1ccccc1OCCOCCN1CCCC1 (stereo not given)	none
NC(C(=O)N1CCC(Nc2ccc3[nH]ncc3c2)C1)c1cccc(Br)c1 (stereo not given)	none
Cc1cc2nc(N3CCCN(Cc4ccc(CO)o4)CC3)nc(C)c2cc1C	none
O=C1C(Cl)=C(Nc2cccc(C(F)(F)F)c2)C(=O)N1Cc1ccccc1	TEAD-YAP inh 75
CC(=O)N(C)C1=C(N2CCOCC2)C(=O)c2ccccc2C1=O	TEAD-YAP inh 83.8
Cn1c(=O)c2c(ncn2CC(O)CN=CN2CCOCC2)n(C)c1=O (stereo not given)	none
COc1ccc(-c2nc3ccccc3c(=O)n2-c2nc3ccccc3n2C)cc1	TEAD-YAP inh 88
COC(=O)C1=C(N)n2c(s/c(=C/c3ccco3)c2=O)=C(C(=O)OC)C1c1ccco1 (stereo not given)	TEAD-YAP inh 49
O=C(NC1CCCC1)c1cc(-c2ccc(O)cc2)on1	TEAD-YAP inh 40
Cc1cc(-c2nnco2)c(C)n1-c1ccccc1	none
O=C(N/N=C/c1ccc([N+](=O)[O-])cc1)c1cccs1	none
CCc1ccc2c(c1)NC(=O)C2(C)Cc1cccc(C(=O)OC)c1 (stereo not given)	TEAD-YAP inh 44
c1ccc(CNc2ccnc3c(-c4cc5ccccc5o4)cnn23)nc1	none
CCOc1ccc2nc(NCCCO)[nH]c2c1	none
COC(=O)c1c(NC(=S)N2CCN(C(=O)C3CCCO3)CC2)sc2c1CCC2 (stereo not given)	none
c1ccc(-n2cnc3c(NC4CC4)nc(Nc4cccnc4)nc32)cc1	TEAD-YAP inh 41.8
O=C(O)c1cccc2[nH]c(C(F)(F)F)nc12	none
CN(CC1COCCO1)C(=O)c1cc(COc2ccc3ncccc3c2)on1 (stereo not given)	TEAD-YAP inh 50
CCNC(=O)c1nn(CC2CC2)c2c1CN(Cc1cn[nH]c1-c1ccc(F)cc1)CC2	none
COc1cccc(/C=N\Nc2ncccc2[N+](=O)[O-])c1O	TEAD-YAP inh 64
CCCNc1nc(SC)nc2c1cnn2CCNC(=O)c1ccc(F)cc1	none
CCCNC(=S)Nc1ccc(OC)cc1	none
O=S(=O)(c1ccc(NC(=S)N/N=C/c2ccc(O)c(O)c2)cc1)N1CCOCC1	none
Fc1ccc(CN2CCN(C3CCCCC3)CC2)cc1	none
O=C(/C=C/c1ccc(F)cc1)Nc1cc([N+](=O)[O-])ccc1F	TEAD-YAP inh 53
Cc1ccc(/C=N/NC(=O)c2cc(C(C)C)[nH]n2)cc1	TEAD-YAP inh 36.0
CC[n+]1ccc(/C=C/c2cccc(OC)c2OC)cc1	TEAD-YAP inh 34.1
CCCCN(CC)C(=O)c1ccc([N+](=O)[O-])cc1	none
COc1ccccc1Nc1nc(Cl)cc(N)c1[N+](=O)[O-]	none
N#CC1=C(SCC(=O)Nc2ccc(Cl)c(Cl)c2)NC(=O)CC1c1cccs1 (stereo not given)	TEAD-YAP inh 59
O=C(Nc1ncn[nH]1)c1ccco1	none
CCN(CC)c1ccc(NC(=O)c2ccc3c4c(cccc24)CC3)cc1	TEAD-YAP inh 50.8

Source: PubChem (The Scripps Research Institute Molecular Screening Center)
